Assay outcomes (PubChem BioAssay)
A-T KAP1 phos: potential ataxia-telangiectasia treatments restoring KAP-1 phosphorylation; F2112 A-T fibroblasts, KAP-1 phosphorylation AlphaLISA; neocarzinostatin DNA damage 30 min before lysis; Potency, µM (top dose mostly 57.5 µM), hits mostly activators; 0.19% of 320,000 active; also: nearly all actives have a fitted effect of over 45% in size
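ATM-like activity read as KAP-1 phosphorylation via AlphaLISA donor/acceptor antibody pairs after lysis and 6 hr at 25C. Cells were ATM-null patient fibroblasts (F2112, hTERT), dosed 60 min, then exposed to the DSB inducer NCS for 30 min.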
IL2 activator: activates IL-2 in a cell-based reporter assay; activation, % (series mostly up to about 46 µM); 0.065% of 360,000 active; AID 652025; IL-2 activation reporter assay, cell-based qHTS; stimulated with anti-CD3/CD4/CD28 beads; in transgenic mouse T cells; in the data active = activation above about 50%; inconclusive = mostly about 30% to 49%
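Screening format: compound pinned onto unstimulated transgenic mouse T cells, 60 min incubation, then anti-CD3/anti-CD4/anti-CD28 bead stimulation for 18 hours at 37 degrees C, followed by EGFP and DsRed detection.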
Tb PFK inh: inhibitors of T. brucei phosphofructokinase. Potency, µM (titrated, usually from 57.5 µM), most hits filed as inhibitors. T. brucei PFK, ADP-Glo luminescence. 0.17% of 330,000 active; also: nearly all actives have a fitted effect of over 60% in size
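Activity is normalized to no-enzyme wells (full inhibition) and 1.25 nM enzyme wells (no inhibition). Reaction: 0.5 mM F6P, 0.1 mM ATP, 45 min RT, ADP-Glo luminescence; concentration-response curves fitted and classed by quality.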
PKM2 act: increases activity of human pyruvate kinase M2; P14618; purified PKM2, Kinase-Glo ATP luminescence, activation; response scale: 0% is enzyme alone, no compound; Potency, µM (highest dose often 57.5 µM), most hits filed as activators; 0.34% of 260,000 active; AID 1631; also: nearly all actives have a fitted effect of over 55% in size
Target sequence (P14618 whole entry, looked up): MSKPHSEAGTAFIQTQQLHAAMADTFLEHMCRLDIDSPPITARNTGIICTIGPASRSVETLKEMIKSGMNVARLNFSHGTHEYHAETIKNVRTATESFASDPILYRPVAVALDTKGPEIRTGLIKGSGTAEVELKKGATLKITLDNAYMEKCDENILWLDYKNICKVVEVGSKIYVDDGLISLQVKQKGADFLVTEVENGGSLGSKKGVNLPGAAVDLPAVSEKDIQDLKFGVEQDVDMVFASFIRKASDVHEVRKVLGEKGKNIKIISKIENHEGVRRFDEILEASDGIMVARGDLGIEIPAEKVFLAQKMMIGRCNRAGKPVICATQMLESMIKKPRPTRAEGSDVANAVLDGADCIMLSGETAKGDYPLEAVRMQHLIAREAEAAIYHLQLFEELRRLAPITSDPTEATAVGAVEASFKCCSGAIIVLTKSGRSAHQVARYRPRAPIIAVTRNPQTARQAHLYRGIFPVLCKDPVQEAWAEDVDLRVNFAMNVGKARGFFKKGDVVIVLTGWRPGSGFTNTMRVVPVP
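Kinase-Glo luminescence reports ATP generated from ADP (0.1 mM) and PEP (0.5 mM) by purified hPK-M2 after 1 h at room temperature, pH 7.2 imidazole buffer; intermediate enzyme activity allows detecting inhibitors and activators.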
Integrin act MD: activates integrin-mediated alleviation for muscular dystrophy. alpha7betagal myoblasts, beta-gal FDG fluorescence, 48 h. Potency, µM (top dose mostly 38.3 µM), hits mostly activators. 0.064% of 350,000 active. AID 624291; also: nearly all actives have a fitted effect of over 60% in size
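alpha7betagal+/- myoblasts (passage 13, 250/well) treated 48 h at 37C with compounds at 1:260 dilution of DMSO stock. Lysed, then beta-galactosidase activity read as FDG fluorescence (ex 480/em 540) after 30 min, with pre-read for autofluorescence.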
TCR activator: activators of T cell receptors. primary human leukocytes, anti-CD3, IL-2 HTRF, 48 h. Potency, µM (series often up to 9.22 µM), usual class: activators. 330,000 tested, under 10 active
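Primary human leukocytes were stimulated with a-CD3 beads plus compounds for 48 hr without co-stimulation; secreted IL-2 was quantified by HTRF using a-IL-2-K (europium cryptate) and a-IL-2-d2, excited at 320nm with acceptor emission read at 665nm.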
Each line names hits and unclear results; the compound was inactive in the other large screens. Rows were chosen to be rich in hits. Some 0.69% of all compounds tested hit in one or more screens of this group. Unless noted, calls follow the shape of the dose curve; as a rule, active = well fitted curve in the direction sought with a large enough effect; inconclusive = small, poorly fitted or top-dose-only effect, or another doubt; inactive = no such curve, though single readings can be large; an effect the other way counts as inactive or inconclusive.

O=c1[nH]c(C2CCCN(S(=O)(=O)c3ccccc3)C2)nc2c1nnn2Cc1cccc(Cl)c1 (configuration not stated)	Integrin act MD 4µM
COC(=O)C1=C(C(=O)OC)[C@@H]2N(C)c3ccccc3[C@@]23C[C@@H](C(=O)OC)N(S(=O)(=O)c2ccc(C)cc2)C3=N1	none (no result: A-T KAP1 phos, IL2 activator, Tb PFK inh, Integrin act MD, TCR activator)
CCOC(=O)c1c(C)oc2c1c(CN1CCN(C(=O)OCC)CC1)c(O)c1ccccc12	A-T KAP1 phos 32µM
CCn1c(SCc2cccc(F)c2)nnc1-c1ccncc1	A-T KAP1 phos 4.5µM (no result: PKM2 act)
CC1(OC(=O)c2ccc(Cl)nc2)C(=O)C=c2cc(-c3ccsc3)ncc2=C1OC(=O)C1CCCC1 (configuration not stated)	none (no result: A-T KAP1 phos, IL2 activator, Tb PFK inh, Integrin act MD, TCR activator)
CCOC(=O)N1CCN(Cc2nnc(-c3ccccc3C)o2)CC1	A-T KAP1 phos 20µM (no result: PKM2 act)
Cc1cc2nc3n(c2cc1C)CC1CC(C(=O)NCc2ccccc2)N(C)C31 (configuration not stated)	none (no result: PKM2 act)
OCC1OC(Oc2c[nH]c3ccccc23)C(O)C(O)C1O (configuration not stated)	A-T KAP1 phos 28µM (no result: PKM2 act, Integrin act MD)
Cc1ccc(S(=O)(=O)Nc2ccc3c(c2)n(C)c(=O)n3C)cc1	Integrin act MD inconclusive
CCCc1nn(C)c(C(=O)Nc2ccc(Cl)cc2)c1Cl	none
COC(=O)CCC(=O)OC1(C)C(=O)C=C2C=C(C3CC3)N(c3ccc(OC)cc3)C=C2C1=O (configuration not stated)	none (no result: A-T KAP1 phos, IL2 activator, Tb PFK inh, Integrin act MD, TCR activator)
COc1cc(OC)cc(-c2nnc(Nc3nc4c(F)cccc4s3)o2)c1	PKM2 act 7.1µM
Cc1cc(=O)oc2cc(OCC(=O)Nc3nnc(C(C)C)s3)ccc12	IL2 activator 59.6
Fc1ccc(/C=N/NC2=Nc3cccc4cccc2c34)cc1	IL2 activator 119
O=C(/C=C/c1ccc(O)c(O)c1)O[C@H](Cc1ccc(O)c(O)c1)C(=O)O	Tb PFK inh 17µM, PKM2 act inconclusive (no result: IL2 activator, Integrin act MD, TCR activator)
Cc1cc2c(cc1S(=O)(=O)N(C)Cc1ccccc1)n(C)c(=O)c(=O)n2C	none
Cc1cc(NC(=O)/C(C#N)=C/c2ccc(-c3ccc(SC(F)F)cc3)o2)n(-c2ccccc2)n1	IL2 activator 100.4
Cc1ccc(CCNC(=O)c2nn(C)c3c2CS(=O)(=O)c2ccccc2-3)cc1	none (no result: PKM2 act)
C/C(N)=C(/C#N)C(=O)CSc1ccc2c(c1)OCCO2	PKM2 act 14µM
CCCn1c(-c2ccc(F)cc2)nc2c(NCCCN(C)C)nc(C)nc21	none (no result: A-T KAP1 phos, IL2 activator, Tb PFK inh, Integrin act MD, TCR activator)
CCc1c2c(nc3cccc(C(C)C)c13)-c1cccc(=O)n1C2	none (no result: A-T KAP1 phos, IL2 activator, Tb PFK inh, Integrin act MD, TCR activator)
COc1cc2c(cc1OC)C1O[C@](CCCCN3C(=O)c4ccccc4C3=O)(C2)OC2=C1C(=O)c1ccccc1C2=O	none (no result: IL2 activator, Integrin act MD, TCR activator)
COCC(=O)N1CCC(Oc2ccc(C(=O)N(C)C(C)c3ccon3)cc2)CC1 (configuration not stated)	none
CN(C)c1ccc(C=Cc2ccnc3c(O)cccc23)cc1	IL2 activator 148.1 (no result: A-T KAP1 phos, Tb PFK inh, PKM2 act, TCR activator)
CCOc1ccc2ccccc2c1C1NC(=O)N(C)C(C)=C1C(=O)OCCOC (configuration not stated)	Integrin act MD 6.31µM
Nc1c(S(=O)(=O)c2ccccc2)c2nc3ccccc3nc2n1Cc1ccco1	A-T KAP1 phos 22µM, PKM2 act inconclusive
Nc1nc(-c2ccccc2)c(-c2ccc([N+](=O)[O-])cc2)s1	PKM2 act 20µM
COc1cc2c(cc1OC)/C(=C/C(=O)N1CCOCC1)NC(C)(C)C2	PKM2 act 25µM
C/C(N)=C(/C#N)C(=O)COC(=O)CSc1ccc2ccccc2c1	none (no result: A-T KAP1 phos)
COC(=O)N1C2CC3(C)C=C(C)OC1(C)C3c1ccccc12 (configuration not stated)	none (no result: A-T KAP1 phos, IL2 activator, Tb PFK inh, Integrin act MD, TCR activator)
COCCN1C=C(C(=O)OC)C(c2ccccc2Cl)C(C(=O)OC)=C1	A-T KAP1 phos inconclusive, Integrin act MD 8.9µM (no result: TCR activator)
CC(=O)NC(c1ccco1)c1cc(Cl)c2ccc(N3CCCCC3)nc2c1O (configuration not stated)	none (no result: IL2 activator, PKM2 act, Integrin act MD, TCR activator)
OCc1ccccc1O[C@@H]1O[C@H](CO)[C@@H](O)[C@H](O)[C@H]1O	none
